# Measurements as given in PubChem BioAssay AID720579 (National Center for Advancing Translational Sciences (NCATS), 2013).
# Screen size: about 310,000 compounds; about 1,900 (0.61%) were called active. Inconclusive results (about 8%) are left out. Calls follow the shape of the full dose curve; tested in A549 cells. The list comes from a sample in which actives are over-represented; it also holds similar structures and randomly drawn compounds.
# Assay: qHTS for Stage-Specific Inhibitors of Vaccinia Orthopoxvirus: mCherry Reporter Primary qHTS; also: nearly all actives have a fitted effect of over 35% in size
# Details: Vaccinia virus mCherry reporter infection, fluorescence; series mostly up to 36.5 µM; activity change, negative = inhibition: at the top concentration
# % is scaled to controls: 0 for no effect and ±100 for the full control effect; potency is read from the fitted curve at half-maximal effect.
Structure (SMILES),Potency,"activity change, negative = inhibition",outcome
Cc1cc(Cl)ccc1-c1nc(NCCN(C)C)nc2ccsc12,,11.6% (inactive),
Cc1ccc(-n2c(SCC(=O)N3c4ccccc4Sc4ccccc43)nnc2-c2ccncc2)cc1,,,inactive
Cc1cccc(C(=O)C(O)(c2ccccc2)C2CCCCC2=O)c1 (stereo not drawn),,-0.222% (inactive),
Cc1cc(C)nc(N/N=C/c2c(CO)cnc(C)c2O)n1,12.6 µM (active),,
OCCC#Cc1ccc(N2C(c3ccsc3)=Cc3ccc(F)cc3C2c2c[nH]c3ccccc23)cc1 (stereo not drawn),,,inactive
Oc1ccc(/C=N/Nc2ccc(C(F)(F)F)cn2)cc1O,10 µM (active),,
Cc1cc(Br)cn2c(Cc3ccsc3)c(-c3ccc(C#N)cc3)nc12,,17.8% (inactive),
CSCCC(C(=O)NC(C)(C)C)n1c(-c2ccccc2)nc2ccccc21 (stereo not drawn),,,inactive
COC(=O)c1ccc(NCc2cc(O)ccc2O)cc1,10 µM (active),,
C#CCNc1ccc(C(=O)OCC)cc1,,-9.77% (inactive),
COc1cccc(C(O)c2nc(-c3ccc(C)c(C)c3)cs2)c1 (stereo not drawn),,1.77% (inactive),
COc1ccc2c(Cl)c(-c3nnco3)sc2c1,,,inactive
O=C(Nc1ccc2c(c1)OCCO2)C(C1CC1)N1CCC(Cc2ccccc2)CC1 (stereo not drawn),,44.7% (inactive),
O=C(CCCN1C(=O)/C(=C/c2cccs2)SC1=S)Nc1ccc(O)cc1,10 µM (active),,
CCOC(=O)[C@]12CCCC=C1N(CCC1=CCCCC1)C(=O)[C@H](CC(=O)N1CCSCC1)C2,,-9.06% (inactive),
CCOC(=O)c1c(NC(=S)SC)sc(C(=O)N2CCc3ccccc3C2)c1C,,-10.4% (inactive),
Cc1cc(-c2ccc(C)c(S(=O)(=O)N3c4ccccc4CC3C)c2)on1 (stereo not drawn),,,inactive
O=C(CCCO)N/N=C/c1cc(Br)ccc1O,,-8.6% (inactive),
CN(C)C1=C2C=CC=CC2/C(=C2/C=Cc3ccccc32)C=C1 (stereo not drawn),,-12.9% (inactive),
CCN(CC)c1ccc(/C=N/Nc2nc(C)cc(C)n2)c(O)c1,2.51 µM (active),,
CCCCN(C=O)c1c(CC)nc2c(OCCC3CCCCC3)cccn12,,-14.4% (inactive),
Fc1cccc(Cc2c(-c3ccc(Cl)cc3)nc3ccc(Cl)cn23)c1,,1.23% (inactive),
CCc1nc2c(OCc3ccccc3)cccn2c1N(C)C(=O)c1ccco1,,-10.6% (inactive),
CN(C)C(CNC(=O)c1cccc(S(=O)(=O)N2CCc3ccccc3C2)c1)c1ccccc1 (stereo not drawn),,-25.9% (inactive),
CCCc1c(-c2ccccc2F)ncn1Cc1ccccc1OC,,-20% (inactive),

Structure (SMILES),Potency,"activity change, negative = inhibition",outcome
CCc1cccc(NC(=O)c2cc(-c3ccccc3)n[nH]2)c1,,,inactive
CN(C(=O)c1cccc(NC(=O)Cc2cccc([N+](=O)[O-])c2)c1)C1CCCCC1,10 µM (active),,
Cc1ccc(S(=O)(=O)N2CCN(c3ncnc4ccccc34)CC2)cc1,,,inactive
Cc1oc2c(c1C(=O)N1CCOCC1)C(=O)c1ccccc1C2=O,11.2 µM (active),,
Cc1c(Cl)c([N+](=O)[O-])nn1CCCC(=O)Nc1cc(Cl)ccc1Cl,,-18.7% (inactive),
O=C(CSc1cccc2cccnc12)N/N=C/c1cccnc1,11.2 µM (active),,
Cc1nn(-c2ccccc2)c(C)c1NC(=O)CCl,10 µM (active),,
O=C(CCN1C(=O)/C(=C/c2cccs2)SC1=S)NNC(=O)c1cccc(O)c1,,-8.34% (inactive),
OCCN1CCN(c2ncnc3c2ncn3[C@H]2CN(Cc3ccco3)C[C@@H](CO)O2)CC1,,14.1% (inactive),
COC(=O)N/N=C/c1ccc(/C=N/NC(=O)OC)cc1,,-8.87% (inactive),
OCC(O)C(O)C(O)C(O)C=Nc1ccc(/C=C/c2ccnc3ccccc23)cc1 (stereo not drawn),,12.1% (inactive),
CC(C)Oc1c(Br)cc(Br)cc1/C=N/NC(N)=S,3.98 µM (active),,
OC(CBr)C[n+]1cccc2cc(Br)ccc21 (stereo not drawn),,-6.11% (inactive),
Cc1nccc(-c2ccc(-n3c(C)ccc3C)cc2)n1,,-13.9% (inactive),
CN(N=O)c1ccc(C=C2c3ccccc3-c3ccccc32)cc1,,-18.4% (inactive),
CC(=O)Nc1ccc(C=Cc2ccc([N+](=O)[O-])cc2)cc1,,-1.71% (inactive),
CCOC(=O)N1CCN(C(=O)C[C@@H]2C[C@@]3(C(=O)OC)CC(C)(C)CC=C3N(Cc3ccco3)C2=O)CC1,,-26.4% (inactive),
CCN1CCN(c2ncnc3c2cnn3-c2ccc(C)c(C)c2)CC1,,-9.72% (inactive),
Cc1ncc(CO)c(/C=N/NC(=O)c2cccc(S(=O)(=O)N3CCCC3)c2)c1O,,,inactive
O=C(CCCN1C(=O)/C(=C/c2ccco2)SC1=S)Nc1ccccc1,,-12.4% (inactive),
O=C(Nc1ccccc1)c1ccc2c(c1)OCCCO2,,-14.5% (inactive),
COc1ccc(OCC(O)CNCCNc2nccc(C(F)(F)F)n2)cc1 (stereo not drawn),,-2.52% (inactive),
CC(=O)N1Cc2cc(C(=O)NCc3cccc(F)c3)nc(-c3cccc(C4=CCCC4)c3)c2[C@H]1CCO,,,inactive
COc1ccc(-c2ccc(C(=O)NC(C)C)c3occc23)c(C)c1,,16.1% (inactive),
CN1CC[C@H](c2c(O)cc(O)c3c(=O)cc(-c4ccccc4Cl)oc23)[C@H](O)C1,0.316 µM (active),,

Structure (SMILES),Potency,"activity change, negative = inhibition",outcome
C/C=C/C(=O)OCc1csc(CC(=O)Nc2ccccc2C)n1,5.01 µM (active),,
O=C(C1CC(=O)N(c2ccc(F)cc2)C1)N1CCN(c2ccccc2)CC1 (stereo not drawn),,0.265% (inactive),
COc1c(Cl)cc(Cl)cc1C(=O)Nc1cccc2cccnc12,,-4.07% (inactive),
O=C(CSC1=Nc2ccccc2C2=NC(c3ccccc3)C(=O)N12)NCC1CCCO1 (stereo not drawn),,-12.9% (inactive),
COc1ccc(Cl)cc1NC(=O)CN(C)C(=O)c1cn(-c2ccccc2)nc1-c1cccs1,,-28.8% (inactive),
CCOC(=O)c1cc2cc(OC)ccc2n1C1CCN(C)CC1,,-10.5% (inactive),
O=C(Nc1cc(Br)ccc1F)c1nc[nH]c1C(=O)NCc1ccccc1,,-10.4% (inactive),
CC(=O)N1CCc2c(sc(NC(=O)CCS(=O)(=O)c3ccccc3)c2C#N)C1,12.6 µM (active),,
CC(C)(C)Nc1nc(-c2ccccn2)nc2ccccc12,,-28.3% (inactive),
Cc1ccc(SCc2c(C(=O)N/N=C/C3CC=CCC3)nnn2-c2nonc2N)cc1 (stereo not drawn),,-18.1% (inactive),
COc1ccc(-c2cc3nc(NCCOc4ccccc4)ccn3n2)cc1,,18.9% (inactive),
c1ccc(C(=NNc2nc3ccccc3s2)c2ccccn2)cc1,7.08 µM (active),,
CCCCCCCNc1ccc(/C=C/c2ccnc3ccccc23)cc1,,33.6% (inactive),
COC(=O)Cc1ccc(OC2(C)CCN(Cc3ccc4c(c3)OCCO4)C2)cc1 (stereo not drawn),,-9.78% (inactive),
COc1ccc(-c2nnc(SCc3cccnc3)o2)cc1,,-12.4% (inactive),
Cc1cc(C(=O)CCC(=O)NNC(=O)c2ccccc2O)c(C)s1,,-14.3% (inactive),
COCC1CCCCN1C(=O)c1cc(COc2ccc(C)c(C)c2)on1 (stereo not drawn),,-3.71% (inactive),
CCOc1ccc(-n2c(O)c(/C=N/Nc3nc(C)cc(C)n3)c3ccccc3c2=O)cc1,,3.78% (inactive),
CN(C(=N)N)c1ccc(/C=C2\C=Cc3ccccc32)cc1,inactive,,
CN(C)c1ccc(/C=C2\C=Cc3ccccc32)cc1Br,,-17.2% (inactive),
NC(=S)NN=C1CCCC(C(F)(F)F)C1 (stereo not drawn),10 µM (active),,
CCc1ccc2c(c1)C1(NN=C(c3ccccc3)S1)C(=O)N2 (stereo not drawn),14.1 µM (active),,
Cc1ccc(CNC(=O)CSC2=Nc3ccccc3C3=NC(C)C(=O)N23)cc1 (stereo not drawn),,-17.4% (inactive),
COc1ccc(C(O)c2nc(-c3ccc4c(c3)OCO4)cs2)cc1 (stereo not drawn),,,inactive
CC(NC(=O)c1ccccc1)C(=O)Nc1ccccc1 (stereo not drawn),,-16.4% (inactive),

Structure (SMILES),Potency,"activity change, negative = inhibition",outcome
Cc1ccc(C)c(S(=O)(=O)N2CCN(c3ncnc4sccc34)CC2)c1,7.08 µM (active),,
CCCCC[C@@H]1C=C(C(=O)OCC)[C@H](c2ccccc2)N1S(=O)(=O)c1ccc(C)cc1,,5.26% (inactive),
Oc1ccccc1-c1cc(-c2ccc(Cl)cc2)n[nH]1,8.91 µM (active),,
CC1=C(C(=O)N(C(C)C)C(C)C)CC(CC(=O)NCC2CCCCC2)C(=O)N1Cc1ccccc1 (stereo not drawn),,8.68% (inactive),
CCOC1=C2[C@@H](CN(S(=O)(=O)c3ccc(C)cc3)[C@H]2c2ccccc2F)[C@H]2C(=O)N(Cc3ccccc3)C(=O)[C@H]2C1,,1.58% (inactive),
CC=CCn1c(SCCCc2ccccc2)nc2c1c(=O)[nH]c(=O)n2C,,3.79% (inactive),
CC1C(C)N(C(=O)CCl)c2ccccc2N1C(=O)CCl (stereo not drawn),8.91 µM (active),,
S=C(c1ccccc1)N1CCCC1,,-10.8% (inactive),
Cc1cc2nc(-c3ccc(Cl)cc3)c(Cc3cccc(F)c3)n2c(C)c1Br,,24.4% (inactive),
O=C(CO/N=C/c1ccccc1O)NNC(=O)c1ccccc1Cl,,-20.3% (inactive),
CC(C)NC(=O)C1(C)CCCCCN1C(=O)c1ccc(-c2ccccc2)cc1 (stereo not drawn),,,inactive
CCCCCCCCN1C(=O)[C@H](CC(=O)NCC23CC4CC(CC(C4)C2)C3)C[C@@]2(C(=O)OC)CCCCC=C12,,,inactive
CCCCCNC(=O)Cc1ccc(OC)cc1,,-17% (inactive),
COC(=O)[C@]12CCCCC=C1N(Cc1ccc(Cl)cc1Cl)C(=O)[C@H](CC(=O)NCc1cccc3ccccc13)C2,,,inactive
c1cncc(CNCCc2c[nH]c3ccccc23)c1,,-26.3% (inactive),
CCOC(=O)[C@]12CCCC=C1N(Cc1ccc(Cl)cc1Cl)C(=O)[C@H](CC(=O)N1CCCCC1)C2,,,inactive
Cc1ccc(S(=O)(=O)N(CCc2ccccc2)c2ccc3c(c2)C2CC3CCN2C(=O)OCc2ccccc2)cc1 (stereo not drawn),,-6.6% (inactive),
COc1ccc(C(=O)C(OP(=O)(OC)OC)c2ccccc2OC)cc1 (stereo not drawn),,-25.3% (inactive),
CC1=C(C(=O)Nc2ccccc2)S(=O)(=O)CCO1,0.891 µM (active),,
COc1cccc(C(=O)Nc2nc3ccc(S(C)(=O)=O)cc3s2)c1,,-13% (inactive),
Cc1cc(C)nc(N/N=C/c2ccncc2)n1,,-2.46% (inactive),
COCOCCn1cc(CN2CCS(=O)(=O)N(Cc3ccc(-c4ccc(OC)cc4)cc3)C(CC(C)C)C2=O)nn1 (stereo not drawn),,-13.6% (inactive),
CCOCCC(=O)Nc1ccc2c(c1)c(=O)n(C)n2-c1ccc2ccccc2c1,,-4.6% (inactive),
